One may read the inhibition as the drop in the measured response relative to a control, in per cent.

The structures appear in SMILES notation. Screen size: about 360,000 compounds; about 610 (0.17%) were called active. Inconclusive results (about 2%) are left out. The sample holds actives, similar compounds and a random draw of the others, so the mix is not that of the screen. Unmarked numbers belong to inactive results. Cut-off read from the data, not from the text of the source: active = inhibition above about 30%; inconclusive = no clear call, values can overlap the other calls; inactive = below that.

This assay relates to Botulinum neurotoxin type A light chain protease (Clostridium botulinum A str. ATCC 3502). In words: blockers of BoNT/A LC substrate cleavage – biochemical, flow cytometry, MLPCN library, primary screen (AID 588499). Note: plate controls were buffer without enzyme for full effect and enzyme alone for no effect. The following applies: multiplex microsphere protease substrate cleavage, at 10 µM, hits give high values. Background: In flow cytometry, cells or beads pass a laser one at a time.
With `COC(=O)c1ccc2nc(-c3ccc(C)cc3)c(Cc3ccc(OC)cc3C)n2c1`, the inhibition is 0.7%.
Under `Cc1cccc(S(=O)(=O)N(C)C[C@H]2OCc3cnnn3CCCC(=O)N([C@@H](C)CO)C[C@H]2C)c1` stands -0.3%; under `CCN(CC)C(=O)CSC1c2ccccc2C(=O)N1c1ccccc1` (configuration not stated), -1.6%; under `COC(=O)c1c(NC(=O)COC(=O)[C@@H](NS(=O)(=O)c2ccccc2)C(C)C)sc2c1CCC2`, -0.3%.
The value for `CN1C(=O)/C(=C\c2ccc(-c3ccccc3)o2)SC1=S` was 66.9% (active).
On to `C#CCNC(=O)C[C@@H]1C[C@@]2(C(=O)OCC)CCCC=C2N(Cc2ccco2)C1=O`, for which the inhibition was -1.2%.
Under `Cc1ccc2[nH]c(C(=O)O)c(NC(=O)c3ccccc3[N+](=O)[O-])c2c1` stands 0.9%; under `CCOC(=O)C1CCN(C(=O)CN2C(=O)c3cccnc3Oc3ccc(C)cc32)CC1`, -1%; under `O=C(O)C(c1ccccc1)N1C(=O)/C(=C\c2ccc(-c3cccc(Cl)c3)o2)SC1=S` (configuration not stated), 39.3% (active).
The value for `COc1ccc(-c2[nH][nH]c(=O)c2NC(=O)c2ccc([N+](=O)[O-])cc2)cc1` was 0.1%; that for `CCNC(=S)N1CCN(c2ncccn2)CC1` was 1.2%.
Under `CC1=CC(=C(C#N)c2nc3ccccc3s2)C=C(C)N1c1ccc(F)cc1F` stands 48.3% (active); under `CC1(C(=O)NCc2ccc3c(c2)OCO3)CCN1C(=O)Cc1cccs1` (configuration not stated), -0.2%.
Turning to `COc1ccc(NC(=O)N2CCCC(C(=O)Nc3ccccc3OC)C2)cc1` (configuration not stated), the inhibition is -1.6%.
The value for `CC(=O)Nc1ccc(-c2ccnc3c2CC(C(=O)NC(C)C)O3)cc1` (configuration not stated) was 0.1%; that for `O=C(O)c1ccc2c(=O)n3c(nc2c1)/C(=C/c1ccc(OC(F)F)cc1OC(F)F)CC3` was -1.9%.
The value for `Cc1ccc2nc(-c3ccccc3)c(CC3CCCCC3)n2c1` was 1.4%.
For `O=C(CN1C(=O)c2ccc([N+](=O)[O-])cc2C1=O)Nc1nnc(C2CC2)s1`, the inhibition was -0.6%.
Under `Cc1ccc(N(C(=O)c2ccc(CN3CCOCC3)o2)C(C(=O)NCCC(C)C)c2cccs2)c(C)c1` (configuration not stated) stands -1%; under `Cc1c(CC(=O)N2CCN(C(=O)C3COc4ccccc4O3)CC2)c(=O)oc2c(O)c(O)ccc12` (configuration not stated), 3.7%.
The value for `COC1=NC2=NCCN2C(OC)=N1` was -0.5%; that for `O=C(NCCCn1ccnc1)C(=O)c1cn(CC(=O)N2CCCCCC2)c2ccccc12` was 30.5% (active).
For the compound `CCC(C)C(N=C1NS(=O)(=O)c2ccccc21)C(=O)N1CCC(C)CC1` (configuration not stated), the inhibition is -2.7%.
Take `CN(CC(=O)Nc1ccc(F)cc1)CC(=O)N1CCCCC1`: the inhibition is 0.4%.
Under `CCCOc1cccc(C(=O)Nc2ccccc2C(=O)N2CCN(C)CC2)c1` stands -2.3%; under `CC(C)C1N=C2c3ccccc3N=C(SCC(=O)c3ccc(O)c(O)c3)N2C1=O` (configuration not stated), 0.1%; under `CCCn1c(=NC(C)=O)c(C(=O)OCC)cc2c(=O)n3ccccc3nc21`, 0.6%.
The value for `COc1ccc(C2CC(c3cccs3)=NN2c2nc(C)c(C(C)=O)s2)cc1OC` (configuration not stated) was 63.7% (active).
The value for `Cc1cc(N2CCCC2)ccc1NC(=O)COc1ccc(Cl)cc1` was -8.3%; that for `CCc1nc2c(OCCOc3ccccc3)cccn2c1N(C)C(=O)c1ccccc1F` was -0.2%; that for `CCc1[nH]nc(C(=O)N2CCCC(CO)(Cc3ccc(F)cc3F)C2)c1C` (configuration not stated) was 0.2%.
As for `CNC(=O)Nc1cc(C(C)(C)C)no1`, the inhibition is 0%.
As for `CCOc1ccc2ccccc2c1/C=N/NC(=O)c1c(C)cc(C)[nH]c1=O`, the inhibition is 0.8%.
On to `C=C1C(=O)[C@]23C[C@H]1CCC2[C@@]1(C)C(C[C@@H]3O)[C@](C)(C(=O)O)CC[C@@H]1O` (some centres not stated), for which the inhibition was 0.1%.
The value for `COc1ccc(/C=C/C(=O)c2c(O)cc(OC)cc2OC)cc1` was -0.9%; that for `Cc1ccc(-c2nc(-c3cccnc3)sc2CC(=O)Nc2ccc(C)c(Cl)c2)cc1` was 51.4% (active).
The value for `Nc1nnc(SCC(=O)OCc2ccc(Cl)c(Cl)c2)s1` was -0.2%.
The value for `CCCN(C(=O)CSc1nnnn1C)c1c(N)n(Cc2ccccc2)c(=O)[nH]c1=O` was -0.4%; that for `COc1cccc(-c2cc3nc4c(c(N5CCC6(CC5)OCCO6)n3n2)CCCC4)c1` was 0.1%; that for `COC(=O)c1ccc2nc(-c3ccc(OC)c(OC)c3)c(Cc3ccccc3)n2c1` was 3%.
With `CC1CCCCC12NC(=O)N(CC(=O)Nc1ccc(S(=O)(=O)Nc3ncccn3)cc1)C2=O` (configuration not stated), the inhibition is -0.7%.
The value for `CCCSc1nc2sc3c(c2c(=O)n1-c1ccc(OC)cc1)CCN(C)C3` was 49.9% (active).
The value for `Cc1csc(Nc2ccc(Cl)cc2)[n+]1-c1ccc(Cl)cc1` was -2%; that for `COc1cc(OC)c(-n2cc(-c3ccc(Cl)cc3)[nH]c2=O)cc1Cl` was 0.1%; that for `Cc1ccc(C)c(NC(=O)CN(C)C(=O)COc2ccc3ccccc3c2)c1` was -0.4%.
Under `Cc1nc(C(F)(F)F)ccc1C(=O)N1CCC1(C)C(=O)NS(=O)(=O)c1ccccc1` (configuration not stated) stands -0.7%; under `CC(C(=O)Nc1ccc(O)c(C(=O)O)c1)N1C(=O)/C(=C/c2cccs2)SC1=S` (configuration not stated), 2%.
For the compound `COC(=O)c1ccc(CN2CCCC(C(=O)Nc3cccc(-n4cnnn4)c3)C2)cc1` (configuration not stated), the inhibition is -3.3%.
Regarding `COc1cc2ccc(C(C)=O)c(O)c2cc1OC`, the inhibition was 0%.
Under `O=C(O)CN(Cc1ccco1)S(=O)(=O)c1ccc(F)cc1` stands -0.4%.
Under `CC1CCc2c(sc3nc4n(c(=O)c23)CCS4)C1` (configuration not stated) stands 52.4% (active); under `Nc1nc2c(ncn2[C@@H]2O[C@H](CNCc3ccc(OCCCN4CCOCC4)cc3)[C@@H](O)[C@H]2O)c(=O)[nH]1`, -0.1%; under `CCc1nc2c(OCC(=O)C(C)(C)C)cccn2c1N(C)C(=O)c1ccccc1F`, -0.5%.
For `COC(=O)C[n+]1cccc2ccccc21`, the inhibition is 28.6%.
Under `CN(C(=O)CSc1nnc(-c2n[nH]c3ccccc23)o1)c1ccccc1` stands 0.1%.
The value for `CCSc1nc2sc3c(c2c(=O)n1-c1ccc(C)cc1)CCN(C)C3` was 9.9%; that for `Cc1cc2cc(CNC(=O)c3cccs3)ccc2[nH]1` was 75.4% (active); that for `CC(C)C(C)(C#N)NC(=O)CSc1nncn1-c1ccccc1` (configuration not stated) was -0.7%.
Regarding `CC(C)(C)CC(=O)Nc1nc(C(N)Cc2ccc(C(F)(F)F)cc2)cs1` (configuration not stated), the inhibition is -0.5%.
Under `Cc1cccc(N(CC(=O)Nc2ccc(-c3nc4ccc(C)cc4s3)cc2)S(C)(=O)=O)c1` stands -0.9%; under `COc1cc(C(=O)NCc2ccc3c(c2)cc(C)n3C)cc(OC)c1OC`, 74.1% (active); under `O=C(CNC(=O)c1ccccc1F)c1ccc(Br)cc1`, 0.8%.
On to `Cn1c(NN)nc2sc3c(c2c1=O)CCC3`, for which the inhibition is -1.4%.
`CC(C)(C)c1ccc(S(=O)(=O)NC(=O)C2(C)CCN2C(=O)CC2CC2)cc1` (configuration not stated): the inhibition was -0.9%.
Under `CC(=O)Nc1cccc(Nc2ccc(C#N)cc2)c1` stands 0%; under `COc1ccc(C2CC(c3cccs3)=NN2C(=O)CSc2nncs2)cc1OC` (configuration not stated), 0.2%; under `COc1cc(/C=C2\SC(=S)N(Nc3ncc(C(F)(F)F)cc3Cl)C2=O)cc(OC)c1OC`, 82.7% (active).
The value for `CCOC(=O)c1cc2c(=O)n3ccccc3nc2n(CC(C)C)c1=NC(=O)c1c(-c2c(F)cccc2Cl)noc1C` was 60.3% (active); that for `COc1ccc(NC(=O)NN2CCN(C)CC2)c(OC)c1` was -3.1%.
Under `O=C(CSc1nncn1-c1cccnc1)N1CCOCC1` stands -0.7%; under `CC1(C(=O)NS(=O)(=O)c2ccc(Cl)cc2)CCN1C(=O)CC1CCCC1` (configuration not stated), -0.4%.
As to `CCCn1nnc2sc3c(c2c1=O)CCC(C)C3` (configuration not stated), the inhibition is 0.3%.
The value for `Cc1cc(C)c2c(c1)cc(C)c1nnc(SCC(=O)Nc3cc(C)on3)n12` was -0.7%; that for `O=C1CSC(c2cccc(F)c2)N1c1ccccc1F` (configuration not stated) was -0.9%.
The value for `CCOc1ccc(-n2c(SCC(=O)OC)nc3sc4c(c3c2=O)CCN(C)C4)cc1` was 26.5%; that for `c1csc(-c2nnc(COc3ccc4c(c3)OCO4)o2)c1` was -0.4%.
Under `COc1ccc(CCNC2=C(Cl)C(=O)N(Cc3ccccc3)C2=O)cc1OC` stands -0.2%; under `Cc1ccc(SCC(=O)NNC(=O)c2ccc(S(C)(=O)=O)cc2)cc1`, 0.3%.
In the case of `CCOc1ccc(C(C)=O)cc1COC(=O)CNC(=O)c1cccs1`, the inhibition is -0.9%.
As for `CCOC(=O)N(C)c1c(CC)nc2c(OCc3ccccc3C(=O)OC)cccn12`, the inhibition was -0.1%.
Under `COc1ccc(COC[C@H](CC(C)C)N2CCN(C(=O)c3cccc(C(F)(F)F)c3)CCC2=O)cc1` stands 0.7%.
Under `CCN(CC)C(=O)C(C)N1c2cccc3cccc(c23)S1(=O)=O` (configuration not stated) stands 0.5%; under `CCc1oc(-c2ccc(OC)cc2)c(C(=O)OCCCCCO)c1C(C)OCCO` (configuration not stated), 0.8%; under `O=C(Nc1ccc2c(c1)[C@@H]1C[C@@H](CC(=O)N3CCCCC3)O[C@@H](CO)[C@@H]1O2)NC1CCCCC1`, 0.1%.
The value for `CCc1ccc(CCC(=O)Nc2ccc(S(N)(=O)=O)cc2)o1` was 0.3%; that for `O=c1[nH][nH]c2c1[C@H](c1ccc(Cl)cc1)O[C@H](CCc1ccccc1)C2` was -0.3%.
For the compound `O=C1OCC2=C1C(c1ccccc1)CC(=O)N2c1cccc(F)c1` (configuration not stated), the inhibition was -1.3%.
The value for `Oc1c(Cl)cc(Cl)c(Cl)c1Cc1c(O)c(Cl)cc(Cl)c1Cl` was -1%; that for `O=C(NCCc1ccco1)C(=O)NCCC1CCCCN1S(=O)(=O)c1ccccc1` (configuration not stated) was -3.9%.
Under `COc1ccc(C(=O)c2c(C)c(CCC#N)n3ccccc23)c(OC)c1` stands 0.8%; under `Cc1cc2cc(CNC(=O)c3ccc(S(=O)(=O)N4CCOCC4)cc3)ccc2[nH]1`, 71.1% (active); under `Cc1ccc(C(=O)O)cc1-c1ccc(/C=C2\SC(=O)N(CC(=O)Nc3ccc4c(c3)OCO4)C2=O)o1`, 0.8%.

The values are drawn from PubChem BioAssay AID588499 (NMMLSC, 2011).
